The values below come from PubChem BioAssay (Tox21).

The source made the active and inactive calls. Where a call stands in place of a potency, no number is given. Calls follow the shape of the full dose curve.

Muscarinic acetylcholine receptor M1 (Homo sapiens), sequence (P11229 whole entry, looked up): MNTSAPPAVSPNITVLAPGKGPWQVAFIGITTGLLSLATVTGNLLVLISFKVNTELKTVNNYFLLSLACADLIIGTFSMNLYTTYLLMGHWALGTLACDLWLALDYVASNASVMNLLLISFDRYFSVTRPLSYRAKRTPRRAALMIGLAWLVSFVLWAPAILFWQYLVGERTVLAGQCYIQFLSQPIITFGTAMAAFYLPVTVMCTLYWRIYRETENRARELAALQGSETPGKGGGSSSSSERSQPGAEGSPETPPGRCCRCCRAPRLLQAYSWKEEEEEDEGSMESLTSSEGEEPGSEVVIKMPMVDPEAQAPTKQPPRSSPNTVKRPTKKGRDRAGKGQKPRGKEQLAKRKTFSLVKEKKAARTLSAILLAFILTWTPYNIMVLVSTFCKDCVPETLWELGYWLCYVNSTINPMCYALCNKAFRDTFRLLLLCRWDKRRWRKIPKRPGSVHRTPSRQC

The test addresses Muscarinic acetylcholine receptor M1 (Homo sapiens) (UniProt P11229). Kind of test: Cholinergic receptor muscarinic 1 (CHRM1) small molecule agonists, cell-based qHTS assay (AID 1963589). Also: nearly all actives have a fitted effect of over 35% in size. The following applies: CHRM1-CHO cells, agonist mode, calcium flux fluorescence; series mostly up to 76.8 µM. From the text:
National Center for Advancing Translational Sciences [NCATS]
Division of Preclinical Innovation [DPI]
U.S. Environmental Protection Agency [EPA]
National Institutes of Environmental Health Sciences [NIEHS]
National Toxicology Program [NTP]
U.S. Food and Drug Administration [FDA]
The CHRM1 is a muscarinic receptor. This receptor plays a crucial role in learning and memory processes and has long been identified as a promising therapeutic target for the improvement of cognitive decline in Alzheimer's disease (AD). The CHRM1-CHO cell line stably expressing human muscarinic acetylcholine receptor M1 (CHRM1) can be used for screening agonists and antagonists of interactions between CHRM1 and its ligands. The CHRM1-CHO Calcium Flux Assay is a homogeneous fluorescence-based assay for detecting the intracellular calcium level using FDSS kinetic plate reader system.
CHRM1-CHO cells were dispensed at 1000 cells/3uL/well in 1536-well black-clear bottom plates using a Multidrop Dispenser. After the assay plates were incubated at a 37 C/5% CO2 incubator for 18 h, 3 uL of Dye Loading Buffer was transferred to the assay plate by a Flying Reagent Dispenser. The assay plates were incubated at 37 C for 1h. For agonist mode, 23 nL of compounds dissolved in DMSO, positive controls or DMSO only was transferred to the assay plate by a pin tool. […] Each test compound was measured at 15 concentrations in three independent runs.
(In general: In qHTS, concentration-response curves come from the screen itself.)
For `COC12CC[C@@]3(C[C@@H]1C(C)(O)C(C)(C)C)[C@H]1Cc4ccc(O)c5c4[C@@]3(CCN1CC1CC1)[C@H]2O5` (stereo not given in full), the Potency result was “inactive”.

For `Clc1ccc(C(Cl)(Cl)Cl)cc1Cl`, the Potency entry was “inactive”. Take `CCOC(=O)COc1ccc(Cl)cc1Cl`: the Potency result is “inactive”. `Cc1ccccc1C(=O)Nc1cccc(OC(C)C)c1`: the Potency entry was “inactive”. The result for `C=CC(=O)OCCCCOC(=O)C=C` reads “inactive”; that for `FC(Cl)(Cl)C(F)(Cl)Cl`, “inactive”. Regarding `CC(O)CCl` (stereo not given), the Potency entry is “inactive”. In the case of `Cc1cc(SCc2sc(-c3ccc(C(F)(F)F)c(F)c3)nc2C)ccc1OCC(=O)O`, the Potency entry was “inactive”. The result for `CCOc1cc(OP(=S)(OC)OC)nc(CC)n1` reads “inactive”. With `S=C=NCCc1ccccc1`, the Potency entry was “inactive”. For the molecule `N#CCc1ccc(Cl)cc1`, the Potency result is “inactive”. `O=[N+]([O-])c1cccc2cccc([N+](=O)[O-])c12`: the Potency entry is “inactive”.

Consider `C=CCOC(=O)C(C)(C)OC(=O)c1cc(-n2c(=O)cc(C(F)(F)F)n(C)c2=O)ccc1Cl`, for which the Potency result is “inactive”.

Consider `OCCBr`, for which the Potency result is “inactive”. The value for `O=C=Nc1ccc(Cl)cc1` was “inactive”; that for `CC(C)OC(=O)C(O)(c1ccc(Cl)cc1)c1ccc(Cl)cc1` was “inactive”. For the molecule `O=C(Cl)c1ccccc1F`, the Potency entry was “inactive”. `COC1=CC(=O)O[C@@H](/C=C/c2ccccc2)C1`: the Potency result was “inactive”. The result for `COc1c2c(cc3c1OCO3)CCN(C)C2` reads “inactive”; that for `Cc1cc(C)c(C(=O)P(=O)(c2ccccc2)c2ccccc2)c(C)c1`, “inactive”; that for `CCc1cccc(C)c1N(C(=O)CCl)[C@@H](C)COC`, “inactive”. For `CCN(CC)c1nc(C)cc(OP(=S)(OC)OC)n1`, the Potency entry is “inactive”.

For `CNN`, the Potency entry was “inactive”. The value for `CC(C)(Cl)[N+](=O)[O-]` was “inactive”; that for `BrC(Br)C(Br)(Br)Br` was “inactive”.

`CCCC[N+]1(C)[C@@H]2CC(OC(=O)[C@H](CO)c3ccccc3)C[C@H]1[C@@H]1O[C@@H]12` (stereo not given in full): the Potency entry was “inactive”. The result for `Brc1cccc(-c2ccccc2)c1` reads “inactive”; that for `O=C(Nc1ccccc1)N(Cc1ccc(Cl)cc1)C1CCCC1`, “inactive”.

In the case of `O=C1c2ccccc2C(=O)C1C(=O)C(c1ccccc1)c1ccccc1`, the Potency result is “inactive”.

As for `Cc1ccn2nc(S(=O)(=O)Nc3c(F)cccc3F)nc2n1`, the Potency entry was “inactive”. The result for `CCOP(=S)(Oc1ccc([N+](=O)[O-])cc1)c1ccccc1` (stereo not given) reads “inactive”.

Regarding `CC(C)[N+](=O)[O-]`, the Potency result is “inactive”. The value for `CNC(=O)O/N=C(\C)SC` was “inactive”; that for `CSSC` was “inactive”; that for `Clc1ccccc1` was “inactive”. The result for `CC(C)O.CC(C)O.OCCN(CCO)CCO.OCCN(CCO)CCO.[Ti]` reads “inactive”; that for `CC(C)(c1cc(Cl)c(O)c(Cl)c1)c1cc(Cl)c(O)c(Cl)c1`, “inactive”. The value for `CCOC(=O)C1(c2ccccc2)CCN(CCc2ccc(N)cc2)CC1` was “inactive”.

Regarding `C1CCNCC1`, the Potency result was “inactive”. For the molecule `CCC(C)(C)C(=O)OC1=C(c2ccc(Cl)cc2Cl)C(=O)OC12CCCCC2`, the Potency entry is “inactive”.
